# Hit rate of the full screen: of about 310,000 compounds, about 14,000 (4.5%) showed an effect of 50% or more. Effects have a minus sign here. The sample holds strong results, similar compounds and a random draw of the others, so the mix is not that of the screen.
# Biological target: human ether-à-go-go-related gene (hERG) potassium channel (human, UniProt Q12809)
# Test: primary screen, population patch clamp on CHO cells stably expressing hERG; higher = less effect of the substance
# 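Also: peak tail current of the secondary pulse compared with the same well before compound.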
# human ether-à-go-go-related gene (hERG) potassium channel, sequence (Q12809 whole entry, looked up): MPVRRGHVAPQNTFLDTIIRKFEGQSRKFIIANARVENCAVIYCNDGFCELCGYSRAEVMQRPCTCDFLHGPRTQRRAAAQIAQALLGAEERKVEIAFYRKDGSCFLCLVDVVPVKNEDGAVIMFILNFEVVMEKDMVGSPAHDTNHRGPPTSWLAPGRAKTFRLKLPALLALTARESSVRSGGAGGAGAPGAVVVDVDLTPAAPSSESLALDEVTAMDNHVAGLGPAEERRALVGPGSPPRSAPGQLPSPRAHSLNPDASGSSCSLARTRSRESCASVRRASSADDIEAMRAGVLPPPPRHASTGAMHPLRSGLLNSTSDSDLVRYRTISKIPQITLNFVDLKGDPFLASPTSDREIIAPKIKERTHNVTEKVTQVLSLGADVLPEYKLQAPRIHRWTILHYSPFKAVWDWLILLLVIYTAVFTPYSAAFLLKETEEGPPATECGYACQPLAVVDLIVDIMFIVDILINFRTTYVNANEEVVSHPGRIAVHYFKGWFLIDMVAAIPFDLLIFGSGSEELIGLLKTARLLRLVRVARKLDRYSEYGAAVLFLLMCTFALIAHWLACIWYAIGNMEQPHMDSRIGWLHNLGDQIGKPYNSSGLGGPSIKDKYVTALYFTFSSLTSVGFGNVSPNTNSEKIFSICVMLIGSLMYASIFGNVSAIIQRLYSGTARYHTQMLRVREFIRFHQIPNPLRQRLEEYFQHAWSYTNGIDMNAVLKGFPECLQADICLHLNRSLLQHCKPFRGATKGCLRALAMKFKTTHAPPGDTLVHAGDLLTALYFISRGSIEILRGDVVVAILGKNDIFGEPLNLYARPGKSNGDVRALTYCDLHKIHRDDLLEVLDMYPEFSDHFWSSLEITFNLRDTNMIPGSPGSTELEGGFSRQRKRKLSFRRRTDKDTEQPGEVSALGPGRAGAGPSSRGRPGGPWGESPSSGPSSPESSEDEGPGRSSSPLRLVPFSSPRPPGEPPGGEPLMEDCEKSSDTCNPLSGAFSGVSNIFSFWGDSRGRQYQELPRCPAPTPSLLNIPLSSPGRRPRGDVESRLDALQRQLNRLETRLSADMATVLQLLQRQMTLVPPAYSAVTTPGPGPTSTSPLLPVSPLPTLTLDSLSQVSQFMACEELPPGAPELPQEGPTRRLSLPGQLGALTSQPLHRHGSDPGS
row,Compound,"hERG current change (%, negative = inhibition) at 10uM [%]"
1,O=C1N=C(N2CCOCC2)S/C1=C\c1ccccc1OS(=O)(=O)c1ccccc1,0.61
2,COc1ccc(C(=O)/C=C/c2ccc(OC)c(O)c2)c(F)c1,-13.5
3,COc1ccccc1NC(=O)c1sc2nc(-c3ccco3)ccc2c1N,1.24
4,CCNC(=O)CSc1nnc(-c2ccc(OC)cc2)n1CC(C)C,-3.51
5,CCC[N+](CC#Cc1ccccc1)(CCC)CC(=O)c1ccc(Cl)cc1,-67.4
6,O=C(CN1CCC(n2nnc3cc(F)ccc32)CC1)Nc1ccccc1N1CCOCC1,-66.6
7,Nc1nc2ccc(C(=O)Nc3ccccc3)cc2s1,7.6
8,Fc1ccc(C2c3[nH]c4ccccc4c3CCN2CCCn2cccn2)cc1 (stereo not shown),-70.1
9,CCC(=O)NCCNc1nc2cc(C)cc(C)c2cc1C#N,58.1
10,CCOC(=O)C1(Cc2ccccc2)CCN(Cc2cccn2-c2cccnc2)CC1,-39
11,COc1ccc(C(CNC(=O)c2cccc(NS(=O)(=O)c3ccc(Br)cc3)c2)N(C)C)cc1 (stereo not shown),-61.5
12,C/C(=N\Nc1nc(C(C)(C)C)cs1)c1ccccc1,16.4
13,CCc1ccc(S(=O)(=O)Nc2cccc(-c3ccc4nnc(C)n4n3)c2)s1,-11.6
14,Cc1ccc(N2C(=O)SC(Cc3ccccc3)C2=O)cc1 (stereo not shown),13.7
15,COc1cc(/C=C/C(=O)OCC(=O)c2c(N)n(C)c(=O)n(C)c2=O)ccc1OC(F)F,6.4
16,CC(C)C(NC(=O)C1CCCCC1)C(=O)Nc1ccncc1 (stereo not shown),9.18
17,CCN(CC(=O)NCC(=O)Nc1cccc(C)c1C)Cc1ccccc1,5.6
18,CCc1ccc(C(C(=O)NC2CCCC2)N(C(=O)/C=C/C(=O)Nc2cc(C)on2)c2ccccc2C)cc1 (stereo not shown),9.58
19,Cc1ccc(C(=O)O/N=C(\N)c2ccccn2)c(C)c1,-3.86
20,Cc1ccc(O)c(-c2cc3ccccc3[nH]2)c1,-15.8
21,CCCc1nc2c(C)ccc(C)c2c(N)c1CC,-62.5
22,CC(C)Cn1c(=O)c2c(nc3n2CCCN3Cc2ccccc2)n(C)c1=O,-50

row,Compound,"hERG current change (%, negative = inhibition) at 10uM [%]"
1,O=S(=O)(c1cccc(-c2nnc(SC(F)F)n2-c2ccccc2)c1)N1CCCCC1,-30.3
2,CCOC(=O)c1ccc(COC(=O)CNC(=O)CNC(=O)Cc2ccccc2)cc1,-57.2
3,O=C(CN1CCN(Cc2ccc(F)cc2)C1=O)NCc1cccs1,-1.62
4,CCCCc1ccc(-c2nc(N)n[nH]2)cc1,6.27
5,COc1ccc(/C=N/Nc2nc3ccccc3o2)cc1OC,13.3
6,CCc1ccc(CN(C)CC(=O)Nc2sccc2C#N)cc1,-16.4
7,CC(C)c1ccccc1OCCCN1CCCC1.O=C(O)C(=O)O,-33.1
8,COc1cc(C(=O)OC(C)C(=O)Nc2ccc3c(c2)OCO3)ccc1OCc1c(C)noc1C (stereo not shown),15.8
9,Cc1ccc(-n2c(SCC(=O)N/N=C/c3c(C)nn(-c4ccccc4)c3C)nc3ccccc3c2=O)cc1,-7.33
10,COc1ccc(S(=O)(=O)N2CCCCC2)cc1NC(=O)CSc1ncnc2ccccc12,-51.2
11,Fc1ccc(NC(=S)N/N=C/c2cccc(Br)c2)c(F)c1,3.9
12,COc1ccc(C2CC(c3ccc(OC)cc3)n3nc(NC(=O)c4ccco4)nc3N2)cc1 (stereo not shown),-19.2
13,CC(C)C[C@@H](COc1ccccc1)N1CCN(Cc2ccccc2)CCC1=O,-35.4
14,O=C1Nc2ncccc2OC1CCCl (stereo not shown),6.83
15,CCN1CCN(CC(=O)c2c(C)n(Cc3ccccc3)c3ccc(OC)cc23)CC1,-41.3
16,OC(CNC1CCCCC1)c1ccccc1 (stereo not shown),12.1
17,CN1CCN(C(=O)CNC(=O)Cc2ccc(Cl)cc2)CC1,5.31
18,CCCCCN(C(=O)CCC(=O)OCC(=O)c1ccc(F)c(F)c1)c1c(N)n(CCCC)c(=O)[nH]c1=O,-33.7
19,O=C(NCc1cccnc1)C1c2ccccc2C(=O)N1C1CCCCCC1 (stereo not shown),2.21
20,Br.CCOC(=O)c1c(CSC(=N)N)n(-c2ccc(C)cc2)c2cc(Br)c(OC(C)=O)cc12,-65.4
21,Cc1cc(Cl)c(S(=O)(=O)Nc2ccccn2)cc1OCC(N)=O,-71.8
